“And” between values parts separate entries of the source, which are not always exact repeats. Identical values can stand only once. In all, about 5,500 compounds went through this assay and about 2,000 (36%) were called active. Not shown: some 18% with an inconclusive outcome. No stated cut-off is given here; in the data, active means normalized growth mostly below about 0.91 (no sharp cut-off); inconclusive means no clear call, values can overlap the other calls; inactive means mostly above about 0.92. The list shows a part of the results.
Assay: chemical genetic growth profiling, strain panel (AID 1159580);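 further: tested at 20 µM; growth read once vehicle control cultures reached saturation at 30 °C; 1 = growth at the plate median or of vehicle wells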
Conditions: S. cerevisiae deletion strains, growth OD

Measured: normalized growth

CC[C@@H](C(=O)C(C)[C@@H](O)[C@H](C)CCc1ccc(C)c(O)c1C(=O)O)C1OC(CC)(C2CC[C@](O)(CC)[C@H](C)O2)C[C@@H]1C (stereo partly drawn)
active: locus YBR021W, strain FUR4, stronger effect = lower value 1.16 [resistant] | locus YBR171W, strain sec66, stronger effect = lower value 1.12 [resistant] | locus YCL069W, strain vba3, stronger effect = lower value 1.08 [resistant] | locus YDR137W, strain rgp1, stronger effect = lower value 1.24 [resistant] | locus YDR392W, strain spt3, stronger effect = lower value 0.732 | locus YER155C, strain BEM2, stronger effect = lower value 1.13 [resistant] | locus YGL227W, strain vid30, stronger effect = lower value 1.09 [resistant]
inactive: locus YAL013W, strain DEP1, stronger effect = lower value 1.05 | locus YAL021C, strain ccr4, stronger effect = lower value 1.03 | locus YAL026C, strain drs2, stronger effect = lower value 0.949 | locus YAL030W, strain snc1, stronger effect = lower value 1.06 | locus YBL061C, strain skt5, stronger effect = lower value 1.06 | locus YBR009C, strain hhf1, stronger effect = lower value 1.01 | locus YBR023C, strain chs3, stronger effect = lower value 1.06 | locus YBR229C, strain ROT2, stronger effect = lower value 1.04 | locus YBR231C, strain swc5, stronger effect = lower value 1.07 | locus YBR279W, strain paf1, stronger effect = lower value 1.06 | locus YCL011C, strain gbp2, stronger effect = lower value 1.06 | locus YCL016C, strain dcc1, stronger effect = lower value 1.05 | locus YCL029C, strain bik1, stronger effect = lower value 1.02 | locus YCL061C, strain MRC1, stronger effect = lower value 1.04 | locus YCR088W, strain abp1, stronger effect = lower value 1.07 | locus YDL005C, strain med2, stronger effect = lower value 1.08 | locus YDL035C, strain GPR1, stronger effect = lower value 0.978 | locus YDL040C, strain nat1, stronger effect = lower value 1.06 | locus YDL074C, strain BRE1, stronger effect = lower value 0.938 | locus YDL101C, strain DUN1, stronger effect = lower value 1.03 | locus YDL134C, strain PPH21, stronger effect = lower value 1.02 | locus YDL185W, strain tfp1, stronger effect = lower value 0.993 | locus YDL192W, strain arf1, stronger effect = lower value 1.01 | locus YDR001C, strain nth1, stronger effect = lower value 1.07 | locus YDR069C, strain doa4, stronger effect = lower value 1.02 | locus YDR101C, strain arx1, stronger effect = lower value 1.04 | locus YDR150W, strain NUM1, stronger effect = lower value 1.05 | locus YDR159W, strain sac3, stronger effect = lower value 0.996 | locus YDR162C, strain NBP2, stronger effect = lower value 1.01 | locus YDR195W, strain ref2 1.05 | locus YDR297W, strain sur2, stronger effect = lower value 1.05 | locus YDR318W, strain mcm21, stronger effect = lower value 1.01 | locus YDR334W, strain swr1, stronger effect = lower value 1.08 | locus YDR335W, strain msn5, stronger effect = lower value 1.08 | locus YDR388W, stronger effect = lower value 1.02 | locus YDR502C, strain sam2, stronger effect = lower value 1 | locus YEL003W, strain gim4, stronger effect = lower value 1.04 | locus YEL037C, strain rad23, stronger effect = lower value 1.07 | locus YEL061C, strain CIN8 (second series), stronger effect = lower value 1.08 | locus YEL061C, strain CIN8, stronger effect = lower value 1.02 | locus YER015W, strain faa2, stronger effect = lower value 1.06 | locus YER016W, strain bim1, stronger effect = lower value 1.05 | locus YER110C, stronger effect = lower value 1.02 | locus YER111C, strain swi4, stronger effect = lower value 1.07 | locus YER155C, strain BEM2 (second series), stronger effect = lower value 1.04 | locus YER167W, strain BCK2, stronger effect = lower value 1.02 | locus YFR010W, strain ubp6, stronger effect = lower value 1.06 | locus YGL078C, strain dbp3, stronger effect = lower value 0.998 | locus YGL086W, strain mad1, stronger effect = lower value 1.05 | locus YGL167C, strain pmr1, stronger effect = lower value 1.07 | locus YGL173C, strain kem1, stronger effect = lower value 1.04 | locus YGL240W, strain doc1, stronger effect = lower value 1.03 | locus YGL248W, strain PDE1, stronger effect = lower value 1.02 | locus YGL253W, strain hxk2, stronger effect = lower value 1.06 | locus YGR135W, strain pre9, stronger effect = lower value 0.981 | locus YGR252W, strain gcn5, stronger effect = lower value 0.967 | locus YHR013C, strain ard1, stronger effect = lower value 1.1 | locus YHR027C, strain rpn1, stronger effect = lower value 1.07 | locus YHR030C, strain SLT2, stronger effect = lower value 1.03 and 0.969 | locus YHR079C, strain IRE1 (second series), stronger effect = lower value 1.02 | locus YHR079C, strain IRE1, stronger effect = lower value 0.944 | locus YHR094C, strain hxt1, stronger effect = lower value 1.03 | locus YHR129C, strain ARP1, stronger effect = lower value 1.04 | locus YHR142W, strain chs7, stronger effect = lower value 1.08 | locus YHR200W, strain rpn10, stronger effect = lower value 1.02 | locus YIL066C, strain RNR3, stronger effect = lower value 1.02 | locus YIL073C, strain SPO22, stronger effect = lower value 0.988 | locus YIL125W, strain kgd1, stronger effect = lower value 1 | locus YIR030C, strain dcg1, stronger effect = lower value 1.03 | locus YJL092W, strain hpr5, stronger effect = lower value 1.06 | locus YJL095W, strain BCK1 (second series), stronger effect = lower value 1.06 | locus YJL095W, strain BCK1, stronger effect = lower value 1.02 and 0.976 | locus YJL115W, strain asf1, stronger effect = lower value 1.06 | locus YJL129C, strain trk1, stronger effect = lower value 0.976 | locus YJL134W, strain LCB3, stronger effect = lower value 1.04 | locus YJL154C, strain vps35, stronger effect = lower value 1.06 | locus YJL164C, strain tpk1, stronger effect = lower value 1.03 | locus YJL166W, strain qcr8, stronger effect = lower value 1.06 | locus YJL168C, strain set2, stronger effect = lower value 1.04 | locus YJL187C, strain SWE1 (second series), stronger effect = lower value 1.03 | locus YJL187C, strain SWE1, stronger effect = lower value 1.06
